From article PMC7862700, “An all-to-all approach to the identification of sequence-specific readers for epigenetic DNA modifications on cytosine”

Legend:
Assay in all cases: DAPPL (digital affinity profiling via proximity ligation, sequencing); 10 mM Tris-HCl pH 7.5, 50 mM NaCl, 1 mM DTT, 4% glycerol, room temperature, 30 min; GST-TFs on glutathione beads, 16-mer random dsDNA library, 0.1% formaldehyde crosslink after washing; high values mean tight binding
[1] = target: T1, FLI1 (Homo sapiens, UniProt Q01543 1-452); settings: protein: recombinant; tags: N-terminal GST; dsDNA, one strand shown
T1 sequence: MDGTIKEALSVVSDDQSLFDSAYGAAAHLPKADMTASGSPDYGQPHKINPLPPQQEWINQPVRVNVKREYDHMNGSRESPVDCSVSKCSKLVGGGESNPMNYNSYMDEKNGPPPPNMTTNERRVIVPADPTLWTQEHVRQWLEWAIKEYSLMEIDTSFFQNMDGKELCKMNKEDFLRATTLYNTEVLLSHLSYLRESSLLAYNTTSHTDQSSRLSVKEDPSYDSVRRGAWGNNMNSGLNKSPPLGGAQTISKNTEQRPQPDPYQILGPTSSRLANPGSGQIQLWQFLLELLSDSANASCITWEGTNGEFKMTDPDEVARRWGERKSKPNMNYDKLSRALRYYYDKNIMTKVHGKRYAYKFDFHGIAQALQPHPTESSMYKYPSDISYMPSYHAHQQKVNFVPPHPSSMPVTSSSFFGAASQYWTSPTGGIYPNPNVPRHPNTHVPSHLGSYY
Procedure, shortened: (§1)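 Pools of DNA-barcoded human transcription factors, expressed in yeast as GST fusions on glutathione beads and combined with a tag-only sample, were incubated with 200 nmole of a 16-mer random double-stranded DNA library. Incubation took 30 min at room temperature in Tris/NaCl/DTT/glycerol buffer and was followed by washing, 0.1% formaldehyde crosslinking, proximity ligation (BsaI/T4 ligase, 1 h, 37 °C), PCR amplification and sequencing on an Illumina NextSeq500. Binding signal is the ratio of a hexamer's read frequency for a factor to its frequency for the tag-only sample.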

[2] = target: T2, ELK1 (Homo sapiens, UniProt P19419 1-428); settings: protein: recombinant; tags: N-terminal GST; dsDNA, one strand shown
T2 sequence: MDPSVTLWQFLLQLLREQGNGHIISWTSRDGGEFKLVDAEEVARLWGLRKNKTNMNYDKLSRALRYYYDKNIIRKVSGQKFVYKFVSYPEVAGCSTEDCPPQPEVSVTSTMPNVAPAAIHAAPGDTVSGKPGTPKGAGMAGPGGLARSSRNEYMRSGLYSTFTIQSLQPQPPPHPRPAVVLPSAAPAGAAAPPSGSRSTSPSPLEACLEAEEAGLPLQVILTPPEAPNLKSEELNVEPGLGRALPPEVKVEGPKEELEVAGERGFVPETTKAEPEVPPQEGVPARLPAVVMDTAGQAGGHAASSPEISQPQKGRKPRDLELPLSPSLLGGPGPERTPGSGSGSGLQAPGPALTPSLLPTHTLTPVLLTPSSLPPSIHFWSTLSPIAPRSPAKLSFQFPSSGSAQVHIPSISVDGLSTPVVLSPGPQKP
Procedure, shortened: as §1

[3] = target: T3, GABPA (Homo sapiens, UniProt Q06546 1-454); settings: protein: recombinant; tags: N-terminal GST; dsDNA, one strand shown
T3 sequence: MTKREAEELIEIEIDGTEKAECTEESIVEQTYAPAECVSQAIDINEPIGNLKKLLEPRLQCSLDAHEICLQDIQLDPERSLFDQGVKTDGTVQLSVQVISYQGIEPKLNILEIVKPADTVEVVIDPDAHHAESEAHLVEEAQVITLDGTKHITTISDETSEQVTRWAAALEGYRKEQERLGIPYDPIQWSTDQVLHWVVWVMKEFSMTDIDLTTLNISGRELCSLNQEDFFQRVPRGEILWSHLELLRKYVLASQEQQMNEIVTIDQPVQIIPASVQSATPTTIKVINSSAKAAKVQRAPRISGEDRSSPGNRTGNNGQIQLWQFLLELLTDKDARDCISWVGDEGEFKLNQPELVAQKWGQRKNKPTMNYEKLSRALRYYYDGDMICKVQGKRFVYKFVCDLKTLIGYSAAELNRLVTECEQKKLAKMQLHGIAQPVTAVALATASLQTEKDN
Procedure, shortened: as §1

[4] = target: T4, ERG (Homo sapiens, UniProt P11308 1-479); settings: protein: recombinant; tags: N-terminal GST; dsDNA, one strand shown
T4 sequence: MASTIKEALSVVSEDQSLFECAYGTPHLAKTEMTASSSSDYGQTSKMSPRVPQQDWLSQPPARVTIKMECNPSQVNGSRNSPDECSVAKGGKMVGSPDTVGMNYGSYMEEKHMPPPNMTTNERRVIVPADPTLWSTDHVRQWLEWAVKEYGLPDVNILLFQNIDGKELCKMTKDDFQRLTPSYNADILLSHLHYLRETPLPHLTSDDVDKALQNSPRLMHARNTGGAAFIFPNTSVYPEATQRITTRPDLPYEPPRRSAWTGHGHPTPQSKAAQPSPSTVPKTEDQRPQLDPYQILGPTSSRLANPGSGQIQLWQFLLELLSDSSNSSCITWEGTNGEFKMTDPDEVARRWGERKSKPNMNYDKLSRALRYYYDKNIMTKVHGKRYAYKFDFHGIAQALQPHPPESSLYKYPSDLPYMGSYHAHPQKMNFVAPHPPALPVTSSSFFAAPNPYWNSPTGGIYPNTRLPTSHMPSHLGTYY
Procedure, shortened: as §1

[5] = target: ELF1 (Homo sapiens, UniProt P32519 1-619); settings: protein: recombinant; tags: N-terminal GST; dsDNA, one strand shown
Sequence of ELF1 (P32519 whole entry): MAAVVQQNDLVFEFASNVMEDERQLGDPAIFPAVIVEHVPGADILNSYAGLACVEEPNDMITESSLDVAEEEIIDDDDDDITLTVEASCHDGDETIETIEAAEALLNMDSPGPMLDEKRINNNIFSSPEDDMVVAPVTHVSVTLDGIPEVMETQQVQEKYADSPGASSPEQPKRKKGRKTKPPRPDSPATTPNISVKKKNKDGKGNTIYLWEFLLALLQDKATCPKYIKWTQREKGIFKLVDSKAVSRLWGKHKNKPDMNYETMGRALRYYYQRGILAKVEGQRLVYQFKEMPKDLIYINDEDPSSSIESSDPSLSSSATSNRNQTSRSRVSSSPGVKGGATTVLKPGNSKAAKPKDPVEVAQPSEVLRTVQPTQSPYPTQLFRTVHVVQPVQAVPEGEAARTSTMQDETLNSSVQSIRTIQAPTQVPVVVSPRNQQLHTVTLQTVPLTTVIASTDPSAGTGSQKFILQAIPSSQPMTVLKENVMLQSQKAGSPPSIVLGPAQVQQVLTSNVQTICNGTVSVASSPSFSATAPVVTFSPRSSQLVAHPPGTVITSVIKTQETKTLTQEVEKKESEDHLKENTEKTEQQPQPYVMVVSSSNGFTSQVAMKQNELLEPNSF
Procedure, shortened: as §1

[6] = target: T5, EHF (Homo sapiens, UniProt Q9NZC4 1-300); settings: protein: recombinant; tags: N-terminal GST; dsDNA, one strand shown
T5 sequence: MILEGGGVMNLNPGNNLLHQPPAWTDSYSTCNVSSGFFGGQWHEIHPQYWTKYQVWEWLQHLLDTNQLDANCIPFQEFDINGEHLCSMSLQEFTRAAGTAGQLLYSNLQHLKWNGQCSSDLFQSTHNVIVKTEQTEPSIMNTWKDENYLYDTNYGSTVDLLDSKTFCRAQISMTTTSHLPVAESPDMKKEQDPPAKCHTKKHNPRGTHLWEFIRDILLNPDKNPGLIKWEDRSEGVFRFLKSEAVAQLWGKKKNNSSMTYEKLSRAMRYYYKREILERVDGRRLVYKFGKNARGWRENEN
Procedure, shortened: as §1

[7] = target: SPI1 (Homo sapiens, UniProt P17947 1-270); settings: protein: recombinant; tags: N-terminal GST; dsDNA, one strand shown
Procedure, shortened: as §1

[8] = target: SPIB (Homo sapiens, UniProt Q01892 1-262); settings: protein: recombinant; tags: N-terminal GST; dsDNA, one strand shown
Sequence of SPIB (Q01892 whole entry): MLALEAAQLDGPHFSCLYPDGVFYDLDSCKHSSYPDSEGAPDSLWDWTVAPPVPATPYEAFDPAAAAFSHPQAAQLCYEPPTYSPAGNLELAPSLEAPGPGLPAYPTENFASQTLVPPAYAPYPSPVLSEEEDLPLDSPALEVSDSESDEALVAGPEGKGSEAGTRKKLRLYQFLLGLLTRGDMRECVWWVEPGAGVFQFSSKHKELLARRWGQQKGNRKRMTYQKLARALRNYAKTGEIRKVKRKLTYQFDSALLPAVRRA
Procedure, shortened: as §1

[9] = target: T6, ELK3 (Homo sapiens, UniProt P41970 1-407); settings: protein: recombinant; tags: N-terminal GST; dsDNA, one strand shown
T6 sequence: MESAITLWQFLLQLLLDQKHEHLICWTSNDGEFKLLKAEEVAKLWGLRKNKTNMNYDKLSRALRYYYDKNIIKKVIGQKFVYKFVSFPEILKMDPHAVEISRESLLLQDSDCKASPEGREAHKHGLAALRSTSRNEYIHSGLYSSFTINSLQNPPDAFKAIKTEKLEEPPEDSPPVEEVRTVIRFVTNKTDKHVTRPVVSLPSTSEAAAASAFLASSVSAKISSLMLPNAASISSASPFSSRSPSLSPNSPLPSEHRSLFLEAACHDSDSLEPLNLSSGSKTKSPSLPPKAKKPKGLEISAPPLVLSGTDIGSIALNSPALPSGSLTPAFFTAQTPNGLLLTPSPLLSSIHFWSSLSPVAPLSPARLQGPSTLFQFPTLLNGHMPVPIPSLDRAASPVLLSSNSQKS
Procedure, shortened: as §1

[10] = target: T7, FEV (Homo sapiens, UniProt Q99581 1-238); settings: protein: recombinant; tags: N-terminal GST; dsDNA, one strand shown
T7 sequence: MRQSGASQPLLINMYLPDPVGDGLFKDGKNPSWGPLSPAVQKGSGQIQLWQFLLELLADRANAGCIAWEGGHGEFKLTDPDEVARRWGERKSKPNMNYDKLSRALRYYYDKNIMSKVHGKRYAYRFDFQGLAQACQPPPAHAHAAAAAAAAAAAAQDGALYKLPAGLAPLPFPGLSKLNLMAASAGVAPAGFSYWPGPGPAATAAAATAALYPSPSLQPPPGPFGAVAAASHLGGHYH
Procedure, shortened: as §1

[11] = target: ETV5 (Homo sapiens, UniProt P41161 1-510); settings: protein: recombinant; tags: N-terminal GST; dsDNA, one strand shown
Sequence of ETV5 (P41161 whole entry): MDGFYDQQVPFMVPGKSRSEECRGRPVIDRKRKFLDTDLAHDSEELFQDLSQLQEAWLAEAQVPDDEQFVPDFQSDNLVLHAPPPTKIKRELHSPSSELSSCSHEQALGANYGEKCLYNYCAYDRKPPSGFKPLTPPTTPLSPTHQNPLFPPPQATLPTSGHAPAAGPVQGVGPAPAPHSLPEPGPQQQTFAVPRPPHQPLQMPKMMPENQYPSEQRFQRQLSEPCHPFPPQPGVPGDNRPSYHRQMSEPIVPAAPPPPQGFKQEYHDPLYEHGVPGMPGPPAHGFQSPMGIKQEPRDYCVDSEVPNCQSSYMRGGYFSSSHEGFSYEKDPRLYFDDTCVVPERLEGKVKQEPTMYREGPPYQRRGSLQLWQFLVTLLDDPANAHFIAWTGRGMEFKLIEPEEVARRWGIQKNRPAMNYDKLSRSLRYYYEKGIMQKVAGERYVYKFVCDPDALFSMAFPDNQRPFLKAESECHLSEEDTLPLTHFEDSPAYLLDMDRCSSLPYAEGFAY
Procedure, shortened: as §1

[12] = target: HSF1 (Homo sapiens, UniProt Q00613 1-529); settings: protein: recombinant; tags: N-terminal GST; chain copies: 3; dsDNA, one strand shown
Sequence of HSF1 (Q00613 whole entry): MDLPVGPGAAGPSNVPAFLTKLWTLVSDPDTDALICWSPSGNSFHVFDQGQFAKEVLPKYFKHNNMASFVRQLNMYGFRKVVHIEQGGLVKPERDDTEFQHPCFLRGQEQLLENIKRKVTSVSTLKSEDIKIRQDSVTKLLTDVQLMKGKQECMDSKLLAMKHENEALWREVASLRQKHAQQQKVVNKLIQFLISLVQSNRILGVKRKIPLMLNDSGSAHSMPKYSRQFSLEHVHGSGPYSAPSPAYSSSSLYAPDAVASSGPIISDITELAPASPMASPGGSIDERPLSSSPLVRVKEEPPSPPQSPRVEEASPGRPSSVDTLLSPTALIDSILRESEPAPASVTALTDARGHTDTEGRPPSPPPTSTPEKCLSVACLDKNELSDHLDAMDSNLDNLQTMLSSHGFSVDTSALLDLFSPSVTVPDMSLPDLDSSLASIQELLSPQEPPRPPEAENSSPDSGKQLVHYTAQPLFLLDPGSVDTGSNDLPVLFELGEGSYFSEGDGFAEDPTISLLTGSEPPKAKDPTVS
Procedure, shortened: as §1

[13] = target: T8, SPIC (Homo sapiens, UniProt Q8N5J4 1-248); settings: protein: recombinant; tags: N-terminal GST; dsDNA, one strand shown
T8 sequence: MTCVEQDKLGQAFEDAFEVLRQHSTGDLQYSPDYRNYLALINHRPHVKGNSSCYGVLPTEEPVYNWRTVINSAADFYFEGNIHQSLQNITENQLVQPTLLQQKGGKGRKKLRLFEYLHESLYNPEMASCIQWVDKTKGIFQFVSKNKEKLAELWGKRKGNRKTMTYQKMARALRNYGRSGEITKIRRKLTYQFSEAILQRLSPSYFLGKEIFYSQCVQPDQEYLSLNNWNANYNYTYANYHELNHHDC
Procedure, shortened: as §1

[14] = target: ELF4 (Homo sapiens, UniProt Q99607 1-663); settings: protein: recombinant; tags: N-terminal GST; dsDNA, one strand shown
Sequence of ELF4 (Q99607 whole entry): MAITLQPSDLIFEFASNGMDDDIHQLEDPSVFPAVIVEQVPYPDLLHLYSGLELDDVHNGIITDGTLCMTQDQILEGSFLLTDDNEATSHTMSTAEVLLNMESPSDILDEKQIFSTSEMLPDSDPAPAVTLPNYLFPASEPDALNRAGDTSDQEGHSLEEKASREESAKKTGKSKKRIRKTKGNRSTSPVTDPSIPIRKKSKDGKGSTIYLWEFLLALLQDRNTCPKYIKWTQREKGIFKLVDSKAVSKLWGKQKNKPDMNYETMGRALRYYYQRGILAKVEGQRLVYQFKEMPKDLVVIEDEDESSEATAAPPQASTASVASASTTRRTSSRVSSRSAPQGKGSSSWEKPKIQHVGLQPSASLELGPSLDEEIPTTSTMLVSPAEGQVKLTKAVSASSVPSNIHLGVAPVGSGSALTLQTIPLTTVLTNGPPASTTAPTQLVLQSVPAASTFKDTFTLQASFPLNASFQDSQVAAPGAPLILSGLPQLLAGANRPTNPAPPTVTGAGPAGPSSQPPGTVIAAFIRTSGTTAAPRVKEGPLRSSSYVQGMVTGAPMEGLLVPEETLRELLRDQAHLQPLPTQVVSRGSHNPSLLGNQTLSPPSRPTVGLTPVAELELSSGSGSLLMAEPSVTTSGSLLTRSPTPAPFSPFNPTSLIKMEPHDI
Procedure, shortened: as §1

[15] = target: T9, ELK4 (Homo sapiens, UniProt P28324-2 1-405); settings: protein: recombinant; tags: N-terminal GST; dsDNA, one strand shown
T9 sequence: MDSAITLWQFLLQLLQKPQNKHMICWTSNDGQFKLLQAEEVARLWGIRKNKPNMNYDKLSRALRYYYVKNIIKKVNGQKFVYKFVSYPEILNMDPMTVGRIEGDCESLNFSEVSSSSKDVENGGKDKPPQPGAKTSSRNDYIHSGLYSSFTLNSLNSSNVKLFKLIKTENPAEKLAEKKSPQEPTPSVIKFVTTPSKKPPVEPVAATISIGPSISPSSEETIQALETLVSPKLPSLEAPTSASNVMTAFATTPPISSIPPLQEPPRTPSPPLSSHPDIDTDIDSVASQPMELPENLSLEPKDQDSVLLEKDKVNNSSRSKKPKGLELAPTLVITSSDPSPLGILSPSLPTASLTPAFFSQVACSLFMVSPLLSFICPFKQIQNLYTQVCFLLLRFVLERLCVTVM
Procedure, shortened: as §1

[16] = target: T10, ETV2 (Homo sapiens, UniProt O00321 1-342); settings: protein: recombinant; tags: N-terminal GST; dsDNA, one strand shown
T10 sequence: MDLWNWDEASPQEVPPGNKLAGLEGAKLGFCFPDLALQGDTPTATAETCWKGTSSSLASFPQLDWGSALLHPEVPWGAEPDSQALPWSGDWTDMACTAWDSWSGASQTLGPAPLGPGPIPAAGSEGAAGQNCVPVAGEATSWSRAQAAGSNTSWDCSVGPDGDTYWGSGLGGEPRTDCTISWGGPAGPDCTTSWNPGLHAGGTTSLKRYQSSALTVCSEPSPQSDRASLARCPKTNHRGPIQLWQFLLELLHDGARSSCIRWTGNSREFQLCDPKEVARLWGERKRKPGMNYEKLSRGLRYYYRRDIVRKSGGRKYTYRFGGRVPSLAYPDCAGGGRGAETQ
Procedure, shortened: as §1

[17] = target: T11, ELF3 (Homo sapiens, UniProt P78545 1-371); settings: protein: recombinant; tags: N-terminal GST; dsDNA, one strand shown
T11 sequence: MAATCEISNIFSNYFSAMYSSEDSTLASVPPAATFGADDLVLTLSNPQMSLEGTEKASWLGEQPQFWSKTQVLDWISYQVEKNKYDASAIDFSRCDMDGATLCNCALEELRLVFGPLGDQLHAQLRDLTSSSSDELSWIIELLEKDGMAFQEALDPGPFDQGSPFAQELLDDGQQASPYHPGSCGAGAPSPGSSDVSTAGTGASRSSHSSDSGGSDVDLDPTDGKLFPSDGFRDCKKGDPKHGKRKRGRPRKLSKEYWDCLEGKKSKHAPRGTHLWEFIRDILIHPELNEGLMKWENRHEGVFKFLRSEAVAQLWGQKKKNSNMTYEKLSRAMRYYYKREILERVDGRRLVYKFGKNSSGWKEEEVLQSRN
Procedure, shortened: as §1

[18] = target: CRX (Homo sapiens, UniProt O43186 1-299); settings: protein: recombinant; tags: N-terminal GST; dsDNA, one strand shown
Sequence of CRX (O43186 whole entry): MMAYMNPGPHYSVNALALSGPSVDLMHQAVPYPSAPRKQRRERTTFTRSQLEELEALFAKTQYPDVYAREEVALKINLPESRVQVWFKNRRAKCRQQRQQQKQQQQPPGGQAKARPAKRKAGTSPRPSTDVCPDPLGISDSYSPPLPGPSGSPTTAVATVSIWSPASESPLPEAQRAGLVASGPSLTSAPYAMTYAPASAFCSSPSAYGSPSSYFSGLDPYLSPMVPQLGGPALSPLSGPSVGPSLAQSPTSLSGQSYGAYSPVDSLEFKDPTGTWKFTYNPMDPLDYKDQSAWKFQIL
Procedure, shortened: as §1

[19] = target: ETV1 (Homo sapiens, UniProt P50549 1-477); settings: protein: recombinant; tags: N-terminal GST; dsDNA, one strand shown
Sequence of ETV1 (P50549 whole entry): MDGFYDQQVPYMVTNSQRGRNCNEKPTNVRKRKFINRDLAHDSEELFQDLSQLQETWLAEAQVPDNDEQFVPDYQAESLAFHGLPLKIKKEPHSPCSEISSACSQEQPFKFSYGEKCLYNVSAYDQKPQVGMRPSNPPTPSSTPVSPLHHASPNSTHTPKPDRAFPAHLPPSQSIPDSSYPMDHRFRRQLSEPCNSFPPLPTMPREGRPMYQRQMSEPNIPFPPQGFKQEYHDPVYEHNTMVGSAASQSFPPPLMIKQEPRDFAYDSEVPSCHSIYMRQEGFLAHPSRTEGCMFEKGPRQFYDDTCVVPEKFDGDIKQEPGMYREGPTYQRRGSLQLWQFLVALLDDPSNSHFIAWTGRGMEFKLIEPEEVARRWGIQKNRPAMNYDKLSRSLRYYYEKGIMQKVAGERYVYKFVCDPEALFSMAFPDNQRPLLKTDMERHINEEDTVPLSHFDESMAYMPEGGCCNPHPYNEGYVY
Procedure, shortened: as §1

## ATACCT
[1]
  binding signal: 1.13 fold enrichment (6-mer frequency, TF over GST control)
[2]
  binding signal: 1.18 fold enrichment (6-mer frequency, TF over GST control)
[3]
  binding signal: 1.07 fold enrichment (6-mer frequency, TF over GST control)
[4]
  binding signal: 1.05 fold enrichment (6-mer frequency, TF over GST control)
[5]
  binding signal: 1.13 fold enrichment (6-mer frequency, TF over GST control)
[6]
  binding signal: 1.08 fold enrichment (6-mer frequency, TF over GST control)
[7]
  binding signal: 1.04 fold enrichment (6-mer frequency, TF over GST control)
[8]
  binding signal: 1.1 fold enrichment (6-mer frequency, TF over GST control)
[9]
  binding signal: 1.08 fold enrichment (6-mer frequency, TF over GST control)
[10]
  binding signal: 1.04 fold enrichment (6-mer frequency, TF over GST control)
[11]
  binding signal: 1.01 fold enrichment (6-mer frequency, TF over GST control)
[12]
  binding signal: 1.01 fold enrichment (6-mer frequency, TF over GST control)
[13]
  binding signal: 1.11 fold enrichment (6-mer frequency, TF over GST control)
[14]
  binding signal: 1.1 fold enrichment (6-mer frequency, TF over GST control)
[15]
  binding signal: 1.1 fold enrichment (6-mer frequency, TF over GST control)
[16]
  binding signal: 1.09 fold enrichment (6-mer frequency, TF over GST control)
[17]
  binding signal: 1.08 fold enrichment (6-mer frequency, TF over GST control)
[18]
  binding signal: 1.12 fold enrichment (6-mer frequency, TF over GST control)
[19]
  binding signal: 1.15 fold enrichment (6-mer frequency, TF over GST control)
